This is one part of a sample in which hits are shown more often than they occur.
Pf Dd2 inh – blocks in vitro growth of P. falciparum Dd2; hit rate 4.3% among 120,000; Potency, µM (highest dose often 28.9 µM), for inactives: at the highest dose activity, negative = inhibition, actives largely listed as inhibitors; AID 1347417; P. falciparum Dd2 growth, SYBR Green, 72 h; active = well fitted inhibition curve with a large enough effect;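 also: plate controls were DMSO vehicle for no effect and reference drug for full effect; nearly all actives have a fitted effect of over 65% in size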
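Infected erythrocytes (Dd2, 0.3% parasitemia, 2.5% hematocrit final) are added to compound in RPMI-1640/Albumax II medium, grown 72 h at 37C in low oxygen, then lysed with saponin/Triton-X containing SYBR Green and read by fluorescence.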
An asterisk follows results filed as active; i = inactive; [ ] = remark or other dose. Potency is read from the fitted curve at half-maximal effect.

SMILES | Pf Dd2 inh
CCCC(=O)N1CCc2cc(OC)c(OC)cc2C1COc1ccc(C(=O)OC)cc1 (stereo not drawn) | 10µM*
COc1ccccc1NC(=O)C(=O)c1cc(C)n(-c2cc(C)cc(C)c2)c1C | 24%
COc1ccc(F)c(CN2CCCC3(CCN(C(=O)c4ccsc4)C3)C2)c1 (stereo not drawn) | 8%
O=C(CCCc1c[nH]c2ccccc12)NC1CCc2n[nH]c(=O)n2CC1 (stereo not drawn) | 1%
COc1ccc(CN2C[C@@H](F)[C@@H](OCc3nc4ccc(F)cc4[nH]3)C2)cn1 | -16%[44.1 µM]
CCn1cc(CN(C)C2CCc3nn(CC4CC4)c(=O)n3CC2)c(C)n1 (stereo not drawn) | 2%
CC(C)Oc1ccc(CNC(=O)Cn2c(-c3cccs3)cc3ccccc32)cc1 | -8%
COCC(=O)N[C@H]1C[C@@H](CO)N(Cc2ccc(Br)o2)C1 | -6%
CC(C)NC(=O)N1CC[C@H](c2nc3ccc(F)cc3[nH]2)C1 | i
NCCc1cccc(CN2CCC(Oc3cccc(F)c3)CC2)c1 | 10µM*
CN1CCN(C(=O)N2CCCCC2)CC12CCC(=O)N(CC(=O)O)CC2 (stereo not drawn) | -8%
COc1cc(/C=C(\C#N)c2nc3ccccc3[nH]2)ccc1OCc1ccc(F)cc1 | 1µM*
O=C(O)C[C@@H]1CCN(C(=O)Cc2ccccc2)C[C@@H]1CCN1CCN(c2ccccn2)CC1 | -21%
CC1(c2cccnc2)N(Cc2ccccc2)C(=O)OC12CCN(C(=O)COc1ccccc1)CC2 (stereo not drawn) | 6.3µM*
CN1CC(=O)N2CCN(C(=O)Cn3nnc4ccccc4c3=O)CC2C1=O (stereo not drawn) | -2%
CCNC(=O)c1ccc2c(c1)C1(CCN(CC3CC3)C1)CN2Cc1ccccc1 (stereo not drawn) | i
CC(C)c1ccc(NC(=O)CSC2=Nc3ccccc3C3=NC(CCC(=O)NCc4ccc(F)cc4)C(=O)N23)cc1 (stereo not drawn) | -11%
O=C(c1ccco1)N1CCCC(c2nn[nH]n2)C1 (stereo not drawn) | 17%
CNc1ncc(CN(C)C(=O)CCc2cc3n(n2)CCCNC3)cn1 | -4%
CCc1ccc(Nc2nc(-c3ccccc3F)no2)cc1 | i
CCCNC(=O)c1ccc2c(c1)N=C(CCC)c1ccccc1S2 | i
CCCCOC(=O)c1ccc(Nc2nnc(-n3nc(C)cc3C)c3ccccc23)cc1 | -10%
Cc1ccccc1C(=O)N[C@H]1[C@H](O)[C@H](O)C[C@@H]1c1ccc(C(F)(F)F)cc1 | 3.5µM*
CCC1=C(C(=O)OC)C(c2cccc(F)c2)N2C(CC(=O)NCc3cccc(F)c3)=CSC2=N1 (stereo not drawn) | 2.5µM*
COc1ccc(C2=CC(c3cc(Br)ccc3F)n3c(nc4ccccc43)N2)cc1 (stereo not drawn) | -23%
SMILES | Pf Dd2 inh
Cc1ccc(OCCSc2nc3ccc(NC(=O)c4ccc(F)cc4)cc3s2)cc1 | 21%
CC1CN(c2ccccc2C#N)C(=O)CN1C(=O)Cc1c[nH]c(=O)[nH]c1=O (stereo not drawn) | -1%
COc1ccc(-c2ccc3nc(-c4cc(F)cc(F)c4)oc3c2)c(OC)c1OC | 4%
Cc1cn2cc(C(=O)N3CCCC4(C3)C(=O)N(C)c3ccccc34)ccc2n1 (stereo not drawn) | -14%
O=C(c1ccccc1Cl)N1CCC(c2nn(Cc3ccccc3)c(=O)[nH]2)CC1 | -4%
Cc1cc(Br)ccc1NC(=O)Cn1cc(S(=O)(=O)N2CCN(c3ccccc3F)CC2)c2ccccc2c1=O | 6%
Cc1ccc2oc(=O)n(CCC(=O)N3CCc4c(nc(C)[nH]c4=O)C3)c2c1 | -3%
O=[S+]([O-])(Nc1nncs1)c1ccc2c(c1)OCCN(Cc1cccs1)C2 | i
COc1ccccc1CC(=O)N1CCCc2ncc(C(=O)NCc3cccc(Cl)c3)cc21 | i
COc1ccc(CCNC(=O)c2nnn3c2COC(c2ccc(C)cc2)C3)cc1OC (stereo not drawn) | 8.9µM*
CCc1csc(CNC(=O)c2ccc(N(C)Cc3nonc3C)nc2)n1 | -4%
CCOC(=O)C1CCN(c2nc3c(S(=O)(=O)c4ccccc4)nnn3c3ccc(Cl)cc23)CC1 | 8.9µM*
Cc1cc(C)c(NS(=O)(=O)c2ccc3c(c2)CC(C)N3C(=O)C2CCC2)c(C)c1 (stereo not drawn) | 19%
Cc1nc(N2CCC(NCCN3CCCOC3=O)CC2)c2ccsc2n1 | -19%
O=C(NCC1Cn2cccc2CN1Cc1ccccc1)c1cncc(Br)c1 (stereo not drawn) | 10µM*
COCCCNC(=O)C(NC(=O)c1ccccc1)C1CCN(C(=O)c2ccccc2F)CC1 (stereo not drawn) | 6%
Cc1ccc(CCNC(=O)CN2C(=O)COc3ccc(S(=O)(=O)N4CCC(C)CC4)cc32)cc1 | -20%
COc1cccc(CNC(=O)c2ccc3c(c2)N(Cc2ccc(F)cc2Cl)C(=O)c2ccccc2S3)c1 | 11µM*
O=C(c1ccoc1)N1CCC(c2n[nH]c(=O)n2Cc2ccc(F)cc2)CC1 | 19%
COC(=O)c1c(-c2ccc(Cl)cc2)noc1N1CCN(c2ccc(C(C)=O)cc2)CC1 | 2%
CC(C)CCC(=O)N1CCC2(CC1)CC(O)CCO2 (stereo not drawn) | 21%
Cc1nn(C)c(C)c1CCC(=O)N1CCN(C(=O)N2CC3CC(C2)[C@H]2CCCC(=O)N2C3)CC1 (stereo partly drawn) | -10%
O=C(CCC1CCCC1)N1CCC2(CC1)CC(N(Cc1ccccc1)C1CC1)CCO2 (stereo not drawn) | 13µM*
CS(=O)(=O)N(Cc1cccnc1)C1CN(C(=O)CCCc2c[nH]c3ccccc23)C1 | -22%
CCC(=O)N(C1CCOCC1)C1CCN(S(=O)(=O)c2cccnc2)CC1 | -16%
SMILES | Pf Dd2 inh
O=C(CN1C(=O)C(c2ccccc2)=NC12CCCC2)NC1CCCC1 | -1%
CC(=O)c1cc2c(cc1N/C(=N/S(=O)(=O)c1ccc(C)cc1)c1ccccc1)OCO2 | -24%
CCOc1ccc(NC(=O)c2ccc(-c3ccccc3)s2)cc1 | 18%
Cc1cnc(CC2CCN(C(=O)NC(C)C)CC2)n1Cc1ccc(F)cc1 | i
COc1ccc(NC(=O)c2cnc3c(c2)N(C(=O)Cc2ccc(C(C)C)cc2)CCC3)cc1OC | -16%
CCC(=O)NCCc1nc2cc(NC(=O)c3cccc(Br)c3)ccc2n1C | -19%
Fc1ccc2nc(CO[C@H]3CN(Cc4cccnc4)C[C@H]3F)[nH]c2c1 | -20%[44.1 µM]
Cc1ccc2c(c1)N1C(=O)OC[C@@H]1CCN(Cc1cccc(Cl)c1)C2 | -8%[44.1 µM]
O=C(Cc1ccccc1)N1CCNc2cnc(Nc3ccccc3)nc2C1 | -20%[44.1 µM]
Cc1ccc(C)c(C(=O)NCc2nnc3cc(-c4nc(C(C)C)no4)ccn23)c1 | i
Cc1ccccc1-c1noc(CNCc2nc3ccc(Cl)cc3[nH]2)n1 | -5%
CC1CCC2(CC1)OCC(C(=O)NCc1ccccc1)N2C(=O)c1ccc(Cl)c(Cl)c1 (stereo not drawn) | 8.9µM*
CN(C)[C@H]1CCCCN(C(=O)c2cn(CCN3CCNCC3)nn2)C1 | -1%
COC(=O)c1ccc2nc(CO[C@H]3CN(Cc4ccc(C(F)(F)F)cc4)C[C@H]3F)[nH]c2c1 | -9%
CN(C(=O)c1ccccc1F)C1CCCc2ccccc21 (stereo not drawn) | i
Cc1ccc(S(=O)(=O)N(C)CC2CCOC2)cc1F (stereo not drawn) | 21%[5.79 µM]
